# Assay results published in article PMC7862700, “An all-to-all approach to the identification of sequence-specific readers for epigenetic DNA modifications on cytosine”.
# Key:
# Experiment in all cases: DAPPL (digital affinity profiling via proximity ligation, sequencing); 10 mM Tris-HCl pH 7.5, 50 mM NaCl, 1 mM DTT, 4% glycerol, room temperature, 30 min; GST-TFs on glutathione beads, 16-mer random dsDNA library, 0.1% formaldehyde crosslink after washing; high values mean tight binding
# [1] = molecular target: T1, FLI1 (Homo sapiens, UniProt Q01543 1-452); settings: protein: recombinant; tags: N-terminal GST; dsDNA, one strand shown
# T1 sequence: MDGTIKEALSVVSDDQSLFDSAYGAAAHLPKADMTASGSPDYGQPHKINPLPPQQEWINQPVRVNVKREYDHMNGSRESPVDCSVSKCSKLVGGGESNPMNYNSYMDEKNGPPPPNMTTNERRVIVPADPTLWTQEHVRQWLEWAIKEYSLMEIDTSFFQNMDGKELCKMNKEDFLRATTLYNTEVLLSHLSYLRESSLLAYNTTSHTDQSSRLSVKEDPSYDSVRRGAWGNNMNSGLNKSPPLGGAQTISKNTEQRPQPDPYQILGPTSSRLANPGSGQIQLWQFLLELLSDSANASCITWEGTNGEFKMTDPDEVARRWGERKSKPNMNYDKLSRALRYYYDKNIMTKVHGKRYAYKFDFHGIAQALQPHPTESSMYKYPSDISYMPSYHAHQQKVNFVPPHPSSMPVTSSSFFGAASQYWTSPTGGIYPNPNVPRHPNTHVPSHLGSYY
# Summary of the method: (§1)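 Pools of DNA-barcoded human transcription factors, expressed in yeast as GST fusions on glutathione beads and combined with a tag-only sample, were incubated with 200 nmole of a 16-mer random double-stranded DNA library. Incubation took 30 min at room temperature in Tris/NaCl/DTT/glycerol buffer and was followed by washing, 0.1% formaldehyde crosslinking, proximity ligation (BsaI/T4 ligase, 1 h, 37 °C), PCR amplification and sequencing on an Illumina NextSeq500. Binding signal is the ratio of a hexamer's read frequency for a factor to its frequency for the tag-only sample.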
# [2] = molecular target: T2, ELK1 (Homo sapiens, UniProt P19419 1-428); settings: protein: recombinant; tags: N-terminal GST; dsDNA, one strand shown
# T2 sequence: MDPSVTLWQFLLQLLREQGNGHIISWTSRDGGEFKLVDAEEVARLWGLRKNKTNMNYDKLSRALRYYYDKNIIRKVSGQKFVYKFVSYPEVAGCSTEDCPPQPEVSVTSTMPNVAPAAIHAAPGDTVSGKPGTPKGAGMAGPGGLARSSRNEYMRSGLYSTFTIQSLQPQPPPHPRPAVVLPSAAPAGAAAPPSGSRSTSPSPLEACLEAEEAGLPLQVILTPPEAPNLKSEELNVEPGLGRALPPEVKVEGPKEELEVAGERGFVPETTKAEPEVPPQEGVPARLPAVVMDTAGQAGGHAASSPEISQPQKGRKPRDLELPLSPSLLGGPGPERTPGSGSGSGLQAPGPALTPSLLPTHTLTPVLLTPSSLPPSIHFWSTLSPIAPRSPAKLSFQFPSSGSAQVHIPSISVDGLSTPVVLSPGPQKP
# Summary of the method: as §1
# [3] = molecular target: T3, GABPA (Homo sapiens, UniProt Q06546 1-454); settings: protein: recombinant; tags: N-terminal GST; dsDNA, one strand shown
# T3 sequence: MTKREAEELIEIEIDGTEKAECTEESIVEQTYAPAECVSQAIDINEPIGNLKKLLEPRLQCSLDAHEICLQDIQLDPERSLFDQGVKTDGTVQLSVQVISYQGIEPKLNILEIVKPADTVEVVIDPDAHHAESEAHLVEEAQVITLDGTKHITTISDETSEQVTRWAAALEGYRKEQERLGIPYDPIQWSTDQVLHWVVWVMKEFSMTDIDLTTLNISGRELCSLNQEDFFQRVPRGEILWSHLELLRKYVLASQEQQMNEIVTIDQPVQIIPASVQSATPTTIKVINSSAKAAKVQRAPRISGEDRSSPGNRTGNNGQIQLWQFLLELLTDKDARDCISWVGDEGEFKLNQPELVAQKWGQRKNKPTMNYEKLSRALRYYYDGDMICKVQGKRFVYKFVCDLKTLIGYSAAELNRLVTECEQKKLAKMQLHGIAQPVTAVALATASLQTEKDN
# Summary of the method: as §1
# [4] = molecular target: T4, ERG (Homo sapiens, UniProt P11308 1-479); settings: protein: recombinant; tags: N-terminal GST; dsDNA, one strand shown
# T4 sequence: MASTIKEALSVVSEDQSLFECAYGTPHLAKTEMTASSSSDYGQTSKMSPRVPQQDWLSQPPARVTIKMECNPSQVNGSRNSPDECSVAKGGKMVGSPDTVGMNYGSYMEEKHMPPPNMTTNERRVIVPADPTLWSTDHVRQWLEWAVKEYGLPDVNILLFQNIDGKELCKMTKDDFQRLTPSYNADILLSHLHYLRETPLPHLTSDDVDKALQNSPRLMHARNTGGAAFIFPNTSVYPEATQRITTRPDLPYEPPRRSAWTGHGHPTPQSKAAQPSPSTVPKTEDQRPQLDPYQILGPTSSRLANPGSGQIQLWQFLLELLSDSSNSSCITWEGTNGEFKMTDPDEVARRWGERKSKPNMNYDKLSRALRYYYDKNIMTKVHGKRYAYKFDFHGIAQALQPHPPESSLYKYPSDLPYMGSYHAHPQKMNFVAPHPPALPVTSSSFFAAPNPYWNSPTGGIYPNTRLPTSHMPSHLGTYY
# Summary of the method: as §1
# [5] = molecular target: ELF1 (Homo sapiens, UniProt P32519 1-619); settings: protein: recombinant; tags: N-terminal GST; dsDNA, one strand shown
# ELF1, sequence (P32519 whole entry): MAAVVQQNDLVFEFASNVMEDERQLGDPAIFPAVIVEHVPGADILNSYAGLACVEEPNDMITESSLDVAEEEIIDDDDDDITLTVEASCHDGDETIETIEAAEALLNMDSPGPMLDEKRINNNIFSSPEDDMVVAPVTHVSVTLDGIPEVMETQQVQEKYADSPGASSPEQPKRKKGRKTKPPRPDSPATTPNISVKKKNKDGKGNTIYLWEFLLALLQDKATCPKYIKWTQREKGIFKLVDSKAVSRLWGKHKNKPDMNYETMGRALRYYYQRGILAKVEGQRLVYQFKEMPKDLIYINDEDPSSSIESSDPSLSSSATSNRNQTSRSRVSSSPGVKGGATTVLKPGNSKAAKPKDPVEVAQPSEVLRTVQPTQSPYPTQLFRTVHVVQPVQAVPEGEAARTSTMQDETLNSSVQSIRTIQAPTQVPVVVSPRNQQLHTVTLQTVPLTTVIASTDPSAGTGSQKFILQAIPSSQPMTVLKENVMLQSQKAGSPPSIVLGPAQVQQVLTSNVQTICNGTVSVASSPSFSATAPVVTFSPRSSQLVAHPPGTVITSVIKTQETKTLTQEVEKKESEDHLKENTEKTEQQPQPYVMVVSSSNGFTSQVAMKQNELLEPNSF
# Summary of the method: as §1
# [6] = molecular target: T5, EHF (Homo sapiens, UniProt Q9NZC4 1-300); settings: protein: recombinant; tags: N-terminal GST; dsDNA, one strand shown
# T5 sequence: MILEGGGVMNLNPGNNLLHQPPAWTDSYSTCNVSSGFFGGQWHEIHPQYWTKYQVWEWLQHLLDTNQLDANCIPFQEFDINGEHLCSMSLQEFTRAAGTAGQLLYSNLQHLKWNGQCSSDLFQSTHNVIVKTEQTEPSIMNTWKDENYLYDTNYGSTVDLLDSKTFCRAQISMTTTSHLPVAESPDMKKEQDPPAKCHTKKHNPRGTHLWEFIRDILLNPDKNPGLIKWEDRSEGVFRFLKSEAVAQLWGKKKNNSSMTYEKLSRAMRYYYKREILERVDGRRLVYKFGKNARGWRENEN
# Summary of the method: as §1
# [7] = molecular target: SPI1 (Homo sapiens, UniProt P17947 1-270); settings: protein: recombinant; tags: N-terminal GST; dsDNA, one strand shown
# Summary of the method: as §1
# [8] = molecular target: SPIB (Homo sapiens, UniProt Q01892 1-262); settings: protein: recombinant; tags: N-terminal GST; dsDNA, one strand shown
# SPIB, sequence (Q01892 whole entry): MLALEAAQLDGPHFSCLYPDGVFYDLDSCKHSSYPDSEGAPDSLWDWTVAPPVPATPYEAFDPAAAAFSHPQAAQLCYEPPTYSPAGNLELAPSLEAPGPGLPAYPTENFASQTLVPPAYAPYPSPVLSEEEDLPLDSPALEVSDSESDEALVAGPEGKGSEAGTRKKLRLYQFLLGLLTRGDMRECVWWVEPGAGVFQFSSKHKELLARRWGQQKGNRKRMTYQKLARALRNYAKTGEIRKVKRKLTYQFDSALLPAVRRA
# Summary of the method: as §1
# [9] = molecular target: T6, ELK3 (Homo sapiens, UniProt P41970 1-407); settings: protein: recombinant; tags: N-terminal GST; dsDNA, one strand shown
# T6 sequence: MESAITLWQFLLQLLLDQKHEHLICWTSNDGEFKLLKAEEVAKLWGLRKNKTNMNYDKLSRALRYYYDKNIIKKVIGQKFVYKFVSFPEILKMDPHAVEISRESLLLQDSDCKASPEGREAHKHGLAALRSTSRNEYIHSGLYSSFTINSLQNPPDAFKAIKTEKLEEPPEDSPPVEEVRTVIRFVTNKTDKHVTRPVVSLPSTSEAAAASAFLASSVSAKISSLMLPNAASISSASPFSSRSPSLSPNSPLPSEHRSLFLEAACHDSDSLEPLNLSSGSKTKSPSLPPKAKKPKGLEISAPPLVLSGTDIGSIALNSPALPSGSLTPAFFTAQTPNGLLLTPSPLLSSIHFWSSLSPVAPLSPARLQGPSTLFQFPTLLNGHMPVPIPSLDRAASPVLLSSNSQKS
# Summary of the method: as §1
# [10] = molecular target: T7, FEV (Homo sapiens, UniProt Q99581 1-238); settings: protein: recombinant; tags: N-terminal GST; dsDNA, one strand shown
# T7 sequence: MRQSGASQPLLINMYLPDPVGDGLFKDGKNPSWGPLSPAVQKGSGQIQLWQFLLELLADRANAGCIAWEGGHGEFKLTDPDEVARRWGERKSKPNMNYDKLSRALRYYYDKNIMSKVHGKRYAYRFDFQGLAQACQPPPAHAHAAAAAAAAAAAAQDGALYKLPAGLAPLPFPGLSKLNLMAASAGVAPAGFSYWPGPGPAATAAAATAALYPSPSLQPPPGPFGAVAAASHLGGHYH
# Summary of the method: as §1
# [11] = molecular target: ETV5 (Homo sapiens, UniProt P41161 1-510); settings: protein: recombinant; tags: N-terminal GST; dsDNA, one strand shown
# ETV5, sequence (P41161 whole entry): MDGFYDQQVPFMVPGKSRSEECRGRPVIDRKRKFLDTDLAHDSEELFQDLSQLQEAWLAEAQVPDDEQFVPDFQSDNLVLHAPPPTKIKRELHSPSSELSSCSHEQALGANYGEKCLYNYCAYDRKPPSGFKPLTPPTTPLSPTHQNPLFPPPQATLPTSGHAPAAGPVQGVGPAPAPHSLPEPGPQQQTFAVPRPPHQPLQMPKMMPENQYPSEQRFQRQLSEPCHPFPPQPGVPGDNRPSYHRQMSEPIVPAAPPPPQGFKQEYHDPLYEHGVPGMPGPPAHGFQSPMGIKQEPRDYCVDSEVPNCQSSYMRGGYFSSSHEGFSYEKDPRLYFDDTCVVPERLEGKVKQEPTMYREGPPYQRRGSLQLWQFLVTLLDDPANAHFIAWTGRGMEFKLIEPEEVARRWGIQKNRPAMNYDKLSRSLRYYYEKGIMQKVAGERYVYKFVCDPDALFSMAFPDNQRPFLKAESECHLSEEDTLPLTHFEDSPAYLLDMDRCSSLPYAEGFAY
# Summary of the method: as §1
# [12] = molecular target: HSF1 (Homo sapiens, UniProt Q00613 1-529); settings: protein: recombinant; tags: N-terminal GST; chain copies: 3; dsDNA, one strand shown
# HSF1, sequence (Q00613 whole entry): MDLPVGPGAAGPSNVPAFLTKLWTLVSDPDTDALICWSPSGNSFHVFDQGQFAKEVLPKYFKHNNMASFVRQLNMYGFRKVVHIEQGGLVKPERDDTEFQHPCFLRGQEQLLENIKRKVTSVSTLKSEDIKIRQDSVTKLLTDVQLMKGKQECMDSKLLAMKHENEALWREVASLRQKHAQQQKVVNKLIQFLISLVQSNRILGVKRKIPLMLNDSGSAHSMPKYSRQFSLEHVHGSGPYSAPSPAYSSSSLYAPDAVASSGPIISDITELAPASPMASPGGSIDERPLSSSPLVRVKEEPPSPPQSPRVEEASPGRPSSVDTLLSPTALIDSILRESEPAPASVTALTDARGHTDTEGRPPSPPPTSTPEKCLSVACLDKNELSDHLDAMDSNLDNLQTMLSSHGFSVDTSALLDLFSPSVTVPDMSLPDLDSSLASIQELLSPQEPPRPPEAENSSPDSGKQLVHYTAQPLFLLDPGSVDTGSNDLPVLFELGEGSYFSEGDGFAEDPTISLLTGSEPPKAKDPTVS
# Summary of the method: as §1
# [13] = molecular target: T8, SPIC (Homo sapiens, UniProt Q8N5J4 1-248); settings: protein: recombinant; tags: N-terminal GST; dsDNA, one strand shown
# T8 sequence: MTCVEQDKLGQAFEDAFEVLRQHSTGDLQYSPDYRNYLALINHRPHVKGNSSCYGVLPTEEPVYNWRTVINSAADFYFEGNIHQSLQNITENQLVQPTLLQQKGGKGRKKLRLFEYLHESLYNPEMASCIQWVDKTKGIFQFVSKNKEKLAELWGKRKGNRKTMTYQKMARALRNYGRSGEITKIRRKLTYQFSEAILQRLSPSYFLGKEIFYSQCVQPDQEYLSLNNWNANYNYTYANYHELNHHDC
# Summary of the method: as §1
# [14] = molecular target: ELF4 (Homo sapiens, UniProt Q99607 1-663); settings: protein: recombinant; tags: N-terminal GST; dsDNA, one strand shown
# ELF4, sequence (Q99607 whole entry): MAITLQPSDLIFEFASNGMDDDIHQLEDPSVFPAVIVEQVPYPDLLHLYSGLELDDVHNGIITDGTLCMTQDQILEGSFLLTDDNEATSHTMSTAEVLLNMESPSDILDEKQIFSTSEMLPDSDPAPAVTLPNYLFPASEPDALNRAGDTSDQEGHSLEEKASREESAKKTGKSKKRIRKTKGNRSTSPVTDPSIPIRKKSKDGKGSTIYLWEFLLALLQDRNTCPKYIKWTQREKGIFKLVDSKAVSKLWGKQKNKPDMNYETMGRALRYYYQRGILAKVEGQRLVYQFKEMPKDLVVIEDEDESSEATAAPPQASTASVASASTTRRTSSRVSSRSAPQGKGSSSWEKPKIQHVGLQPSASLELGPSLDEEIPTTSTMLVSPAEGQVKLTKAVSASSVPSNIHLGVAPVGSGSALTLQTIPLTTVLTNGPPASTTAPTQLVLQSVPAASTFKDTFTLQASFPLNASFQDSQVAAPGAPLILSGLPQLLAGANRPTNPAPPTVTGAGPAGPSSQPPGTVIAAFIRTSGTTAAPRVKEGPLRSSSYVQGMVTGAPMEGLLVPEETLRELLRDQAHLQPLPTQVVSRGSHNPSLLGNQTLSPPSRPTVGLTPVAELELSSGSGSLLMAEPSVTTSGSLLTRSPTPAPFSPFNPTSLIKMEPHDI
# Summary of the method: as §1
# [15] = molecular target: T9, ELK4 (Homo sapiens, UniProt P28324-2 1-405); settings: protein: recombinant; tags: N-terminal GST; dsDNA, one strand shown
# T9 sequence: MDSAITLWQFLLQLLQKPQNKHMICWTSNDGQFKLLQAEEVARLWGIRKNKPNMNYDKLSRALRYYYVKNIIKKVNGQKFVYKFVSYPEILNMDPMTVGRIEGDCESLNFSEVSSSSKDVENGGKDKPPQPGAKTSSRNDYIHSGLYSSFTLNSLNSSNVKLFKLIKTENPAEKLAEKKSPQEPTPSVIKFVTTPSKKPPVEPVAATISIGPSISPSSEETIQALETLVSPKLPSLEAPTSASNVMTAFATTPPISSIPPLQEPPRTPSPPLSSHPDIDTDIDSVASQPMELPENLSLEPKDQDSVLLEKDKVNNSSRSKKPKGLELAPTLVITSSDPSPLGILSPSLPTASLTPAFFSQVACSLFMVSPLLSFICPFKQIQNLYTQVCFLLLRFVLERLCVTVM
# Summary of the method: as §1
# [16] = molecular target: T10, ETV2 (Homo sapiens, UniProt O00321 1-342); settings: protein: recombinant; tags: N-terminal GST; dsDNA, one strand shown
# T10 sequence: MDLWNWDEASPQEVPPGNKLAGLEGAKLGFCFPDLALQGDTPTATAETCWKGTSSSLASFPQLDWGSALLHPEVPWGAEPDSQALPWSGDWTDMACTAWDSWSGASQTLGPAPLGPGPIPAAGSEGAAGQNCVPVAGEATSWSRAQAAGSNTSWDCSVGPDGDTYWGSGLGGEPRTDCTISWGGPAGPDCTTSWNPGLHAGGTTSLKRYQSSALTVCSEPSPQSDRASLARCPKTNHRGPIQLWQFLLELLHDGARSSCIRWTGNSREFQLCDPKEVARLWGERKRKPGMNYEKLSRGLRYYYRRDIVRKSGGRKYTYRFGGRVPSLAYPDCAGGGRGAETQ
# Summary of the method: as §1
# [17] = molecular target: T11, ELF3 (Homo sapiens, UniProt P78545 1-371); settings: protein: recombinant; tags: N-terminal GST; dsDNA, one strand shown
# T11 sequence: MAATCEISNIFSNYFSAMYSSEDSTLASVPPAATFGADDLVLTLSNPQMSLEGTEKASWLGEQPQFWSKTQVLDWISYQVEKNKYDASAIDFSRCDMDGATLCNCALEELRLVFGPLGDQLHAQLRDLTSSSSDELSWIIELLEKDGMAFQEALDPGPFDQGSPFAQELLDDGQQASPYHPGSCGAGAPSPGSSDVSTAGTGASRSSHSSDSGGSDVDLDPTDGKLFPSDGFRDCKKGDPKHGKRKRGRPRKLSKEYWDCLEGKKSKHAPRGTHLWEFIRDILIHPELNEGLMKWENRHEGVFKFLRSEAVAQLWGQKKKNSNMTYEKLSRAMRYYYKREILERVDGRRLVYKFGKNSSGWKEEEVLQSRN
# Summary of the method: as §1
# [18] = molecular target: CRX (Homo sapiens, UniProt O43186 1-299); settings: protein: recombinant; tags: N-terminal GST; dsDNA, one strand shown
# CRX, sequence (O43186 whole entry): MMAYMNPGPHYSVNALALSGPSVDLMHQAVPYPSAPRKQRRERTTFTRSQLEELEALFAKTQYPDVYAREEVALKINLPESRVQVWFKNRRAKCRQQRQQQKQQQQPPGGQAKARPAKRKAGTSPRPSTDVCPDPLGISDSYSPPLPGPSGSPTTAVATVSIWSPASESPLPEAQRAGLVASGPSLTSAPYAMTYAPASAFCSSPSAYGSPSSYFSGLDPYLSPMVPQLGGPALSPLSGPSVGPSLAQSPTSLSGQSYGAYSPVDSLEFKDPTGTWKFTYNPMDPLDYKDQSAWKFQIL
# Summary of the method: as §1
# [19] = molecular target: ETV1 (Homo sapiens, UniProt P50549 1-477); settings: protein: recombinant; tags: N-terminal GST; dsDNA, one strand shown
# ETV1, sequence (P50549 whole entry): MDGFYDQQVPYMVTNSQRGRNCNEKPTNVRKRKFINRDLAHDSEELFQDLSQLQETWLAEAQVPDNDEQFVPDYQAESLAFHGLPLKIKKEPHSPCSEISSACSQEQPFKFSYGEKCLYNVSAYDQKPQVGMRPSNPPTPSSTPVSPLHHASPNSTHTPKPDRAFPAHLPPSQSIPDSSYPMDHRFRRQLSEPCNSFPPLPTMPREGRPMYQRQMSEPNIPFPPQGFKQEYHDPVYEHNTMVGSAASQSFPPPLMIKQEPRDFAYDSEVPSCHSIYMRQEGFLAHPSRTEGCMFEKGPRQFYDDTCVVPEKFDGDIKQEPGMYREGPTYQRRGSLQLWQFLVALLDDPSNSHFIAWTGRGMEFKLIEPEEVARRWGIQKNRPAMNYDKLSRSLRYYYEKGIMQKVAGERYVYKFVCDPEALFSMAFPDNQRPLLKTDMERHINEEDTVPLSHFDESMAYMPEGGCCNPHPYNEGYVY
# Summary of the method: as §1
sequence,measurement,setting,value
CACCTT,binding signal,[1],"1.36 fold enrichment (6-mer frequency, TF over GST control)"
same,binding signal,[2],"1.28 fold enrichment (6-mer frequency, TF over GST control)"
same,binding signal,[3],"1.22 fold enrichment (6-mer frequency, TF over GST control)"
same,binding signal,[4],"1.26 fold enrichment (6-mer frequency, TF over GST control)"
same,binding signal,[5],"1.24 fold enrichment (6-mer frequency, TF over GST control)"
same,binding signal,[6],"1.34 fold enrichment (6-mer frequency, TF over GST control)"
same,binding signal,[7],"1.25 fold enrichment (6-mer frequency, TF over GST control)"
same,binding signal,[8],"1.18 fold enrichment (6-mer frequency, TF over GST control)"
same,binding signal,[9],"1.26 fold enrichment (6-mer frequency, TF over GST control)"
same,binding signal,[10],"1.31 fold enrichment (6-mer frequency, TF over GST control)"
same,binding signal,[11],"1.18 fold enrichment (6-mer frequency, TF over GST control)"
same,binding signal,[12],"1.08 fold enrichment (6-mer frequency, TF over GST control)"
same,binding signal,[13],"1.2 fold enrichment (6-mer frequency, TF over GST control)"
same,binding signal,[14],"1.37 fold enrichment (6-mer frequency, TF over GST control)"
same,binding signal,[15],"1.39 fold enrichment (6-mer frequency, TF over GST control)"
same,binding signal,[16],"1.25 fold enrichment (6-mer frequency, TF over GST control)"
same,binding signal,[17],"1.26 fold enrichment (6-mer frequency, TF over GST control)"
same,binding signal,[18],"1.1 fold enrichment (6-mer frequency, TF over GST control)"
same,binding signal,[19],"1.35 fold enrichment (6-mer frequency, TF over GST control)"
